Results on 8 compounds are retold here after PubChem BioAssay (Tox21).

Each structure is given as a SMILES string. Values without a mark were called inactive. Records with an inconclusive call do not appear. Activity calls are given as the source filed them. Unless noted, calls come from the whole dose curve.

Assay [1] in a line: qHTS assay to identify small molecule agonists of the sonic hedgehog signaling (Shh) pathway (AID 1259368).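 Note: NIH/3T3-derived 3T3Gli1-Luc cells carrying a stable Gli1-driven firefly luciferase reporter; series mostly up to about 92 µM; nearly all actives have a fitted effect of over 15% in size.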 The method in brief: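 Cells of a mouse NIH/3T3 clone stably expressing luciferase under the Gli1 transcriptional response element are exposed to test chemicals for 24 hr at 37 C. Pathway activation is detected as a rise in luminescence.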
A short description of assay [2]: qHTS assay to identify small molecule antagonists of the sonic hedgehog signaling (Shh) pathway (AID 1259369). Note: nearly all actives have a fitted effect of over 45% in size. Note: potency is the fitted concentration of half-maximal effect. The method in brief:
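Cells are plated and held 4hr at 37 C, compounds (DMSO) are pinned in, conditioned medium is added to stimulate the pathway, and after 24hr luciferase reagent is added for 30min before luminescence is read.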

Assay [3] can be described thus: qHTS assay to identify small molecule agonists of the androgen receptor (AR) signaling pathway in the presence of an antagonist - cell viability counter screen (AID 1259379; active = well fitted curve in the direction sought with a large enough effect in the repeat runs; an effect the other way counts as inactive or inconclusive;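 note: MDA-kb2 human breast cancer cells carrying an MMTV luciferase reporter; series mostly up to about 92 µM; nearly all actives have a fitted effect of over 25% in size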). The method in brief: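 Cytotoxicity is assessed by CellTiter-Fluor in MDA-kb2 cells carrying an MMTV-driven luciferase reporter. Cells receive 3.0uM nilutamide plus compounds at 15 concentrations and incubate 16 hr at 37C without CO2 before fluorescence reading.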

A short description of assay [4]: qHTS assay to identify small molecule agonists of the estrogen receptor beta (ER-beta) signaling pathway - cell viability counter screen (AID 1259380; active = well fitted curve in the direction sought with a large enough effect in the repeat runs; an effect the other way counts as inactive or inconclusive; note: nearly all actives have a fitted effect of over 30% in size; note: potency is the fitted concentration of half-maximal effect). The method in brief: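 Cytotoxicity is measured in parallel with the reporter screen: after 16 hr compound exposure at 37C and a 2 hr LiveBLAzer step, CellTiter-Glo is added to the same ER-beta-UAS-bla HEK293T wells and luminescence read after 30 min.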

The nature of assay [5]: qHTS assay to identify small molecule antagonists of the estrogen receptor beta (ER-beta) signaling pathway - cell viability counter screen (AID 1259382; active = well fitted curve in the direction sought with a large enough effect in the repeat runs; an effect the other way counts as inactive or inconclusive; note: series mostly up to about 92 µM; nearly all actives have a fitted effect of over 55% in size). The method in brief:
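Cytotoxicity counter screen multiplexed with the beta-lactamase antagonist assay: GripTite HEK293T ER-beta-bla cells were treated 16 hr with test chemicals in the presence of 1nM 17-beta-estradiol, and viability was measured by CellTiter-Glo.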

The nature of assay [6]: qHTS assay to identify small molecule agonists or antagonists of the thyroid stimulating hormone receptor (TSHR) signaling pathway - wild type cell line counter screen (AID 1259384). Summed up:
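Wild-type Hek293 cells, 800/well, 18 h at 37C, then compound with Ro20-1724 for 30 min RT. cAMP by HTRF (cAMP-d2/anti-cAMP cryptate), 1 h RT, fluorescence read. 15 concentrations, triplicates.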

Assay [7] has as its target Thyrotropin receptor (Homo sapiens) (UniProt P16473). Put plainly: qHTS assay to identify small molecule antagonists of the thyroid stimulating hormone receptor (TSHR) signaling pathway (AID 1259385). Note: nearly all actives have a fitted effect of over 20% in size. Summed up:
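TSHR-HEK293 cells (800/well) plated 18 h, then compounds with Ro20-1724 and TSH at 1.5 ng/mL final, 30 min at room temperature. cAMP quantified by HTRF (cAMP-d2/anti-cAMP-cryptate, 1 h); 15 concentrations in triplicate.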

A short description of assay [8]: qHTS assay to identify small molecule agonists of the estrogen receptor alpha (ER-alpha) signaling pathway in the presence of an antagonist - cell viability counter screen (AID 1259386; active = well fitted curve in the direction sought with a large enough effect in the repeat runs; an effect the other way counts as inactive or inconclusive;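 note: series mostly up to about 92 µM; cells exposed to compounds for 22 h at 37 °C before the viability read; nearly all actives have a fitted effect of over 30% in size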). The method in brief: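 Cytotoxicity was measured in parallel with the ERE-luciferase agonist screen, in the same wells. The cells were VM7Luc4E2, which endogenously express ER-alpha, and treatment was with compounds plus 10.0nM ICI-182,780 for 22hr.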

In assay [9] the target is Progesterone receptor (Homo sapiens) (UniProt P06401). Put plainly: qHTS assay to identify small molecule agonists of the progesterone receptor (PR) signaling pathway (AID 1346784). Note: nearly all actives have a fitted effect of over 30% in size. Note: potency is the fitted concentration of half-maximal effect. Summed up:
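HEK 293T PR-UAS-bla reporter cells, 2% charcoal-stripped FBS; 6 hr settle at 37C/5% CO2, compound (DMSO) 16 hr, LiveBLAzer B/G FRET substrate 2 hr RT, fluorescence intensity read.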

The target is the same in assay [10]. Put plainly: qHTS assay to identify small molecule antagonists of the progesterone receptor (PR) signaling pathway (AID 1346795; active = well fitted inhibition curve with a large enough effect in the signal ratio in the repeat runs, not every such curve was filed as active; the % refers to the signal ratio; note: potency is the fitted concentration of half-maximal effect). Summed up:
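Beta-lactamase reporter, HEK293T PR-UAS-bla line; 2% charcoal-stripped FBS; 6 hr pre-incubation, 37C/5% CO2. Compound + R5020 1 nM final, 16 hr. LiveBLAzer B/G FRET substrate, 2 hr RT; fluorescence intensity read.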

A short description of assay [11]: qHTS assay to identify small molecule antagonists of the progesterone receptor (PR) signaling pathway - cell viability counter screen (AID 1346798; active = well fitted curve in the direction sought with a large enough effect in the repeat runs; an effect the other way counts as inactive or inconclusive; note: nearly all actives have a fitted effect of over 50% in size; note: potency is the fitted concentration of half-maximal effect). Summed up:
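Luminescence readout (CellTiter-Glo, 30 min, RT) of viability in PR-UAS-bla HEK293T cells exposed to compound and R5020 agonist for 16 hr at 37C, 5% CO2; run in the same wells as the beta-lactamase reporter read.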

A short description of assay [12]: qHTS assay to identify small molecule agonists of the progesterone receptor (PR) signaling pathway - cell viability counter screen (AID 1346799). Note: nearly all actives have a fitted effect of over 45% in size. Summed up: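 HEK293T PR-UAS-bla, 3,000 cells/well, 2% charcoal-stripped FBS; 6 h settle, compound 16 h at 37C/5% CO2; LiveBLAzer 2 h RT, then CellTiter-Glo 30 min RT, luminescence read.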
Assay [13] can be described thus: qHTS assay to identify small molecule antagonists of the TGF-beta/Smad signaling pathway - cell viability counter screen (AID 1346824; active = well fitted curve in the direction sought with a large enough effect in the repeat runs; an effect the other way counts as inactive or inconclusive; note: nearly all actives have a fitted effect of over 50% in size). The method in brief: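 SBE-bla HEK 293T cells, incubated overnight, then compound plus 0.25 ng/mL TGF-beta1 (stock added) for 5 hr at 37 C. Viability was read in the same wells by CellTiter-Glo luminescence after 30 min at room temperature.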

A short description of assay [14]: qHTS assay to identify small molecule agonists of the TGF-beta/Smad signaling pathway - cell viability counter screen (AID 1346829; active = well fitted curve in the direction sought with a large enough effect in the repeat runs; an effect the other way counts as inactive or inconclusive; note: top concentration of the series differs between compounds; nearly all actives have a fitted effect of over 45% in size). The method in brief: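 Compound-treated SBE-bla HEK 293T cells (5 hr, 37 C) were assessed for viability with CellTiter-Glo in parallel with the reporter read.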
Assay [15] can be described thus: qHTS assay to identify small molecule agonists of the TGF-beta/Smad signaling pathway (AID 1346859; active = well fitted activation curve with a large enough effect in the signal ratio in the repeat runs, not every such curve was filed as active; the % refers to the signal ratio; note: series mostly up to about 77 µM). The method in brief: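 Read-out: fluorescence at 460 and 530 nm (405 nm excitation) after a 2 hr room-temperature incubation with beta-lactamase FRET substrate. SBE-bla HEK 293T cells had been treated with test compounds for 5 hr at 37 C.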
The target in assay [16] is Thyrotropin-releasing hormone receptor (Homo sapiens) (UniProt P34981). Put plainly: qHTS assay to identify small molecule antagonists of the thyrotropin-releasing hormone receptor (TRHR) signaling pathway (AID 1346877; active = well fitted inhibition curve with a large enough effect in the repeat runs, not every such curve was filed as active; note: series mostly up to about 51 µM). The method in brief:
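Antagonism is measured as suppression of the calcium response to 1 nM TRH in TRHR-HEK293 cells that have been dye-loaded for 2 h at 37 °C after overnight plating. Each compound is tested at 15 concentrations in triplicate.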

In assay [17] the target is Estrogen receptor (Homo sapiens) (UniProt P03372). Put plainly: qHTS assay to identify small molecule agonists of the estrogen receptor alpha (ER-alpha) signaling pathway in the presence of an antagonist (AID 1259383). Note: top concentration of the series differs between compounds; nearly all actives have a fitted effect of over 15% in size. Summed up:
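Agonist-mode confirmation in the presence of the ER antagonist ICI-182,780 at 10.0nM final. Breast-derived VM7Luc4E2 reporter cells were exposed to compounds for 22hr, and ERE-driven luciferase was quantified by luminescence.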

Assay [18] concerns the target Estrogen receptor beta (Homo sapiens) (UniProt Q92731). Nature of the assay: qHTS assay to identify small molecule antagonists of the estrogen receptor beta (ER-beta) signaling pathway (AID 1259378; active = well fitted inhibition curve with a large enough effect in the signal ratio in the repeat runs, not every such curve was filed as active; the % refers to the signal ratio; note: potency is the fitted concentration of half-maximal effect). Summed up: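 ER-beta-UAS-bla HEK293T cells in 2% charcoal-stripped FBS medium treated with compound plus 1nM final 17-beta-estradiol for 16 hr at 37C. Beta-lactamase reporter read by FRET substrate fluorescence after 2 hours at room temperature.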

Assay [19] addresses Androgen receptor (Homo sapiens) (UniProt P10275). Put plainly: qHTS assay to identify small molecule agonists of the androgen receptor (AR) signaling pathway in the presence of an antagonist (AID 1259381). Note: nearly all actives have a fitted effect of over 15% in size. Note: potency is the fitted concentration of half-maximal effect. Summed up:
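Agonist-mode confirmation screen: human MDA-kb2 cells stably expressing luciferase under an MMTV promoter bearing AR and GR response elements, co-treated with 3.0uM nilutamide (final). Luminescence measured after 16hr compound incubation.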

Chain of Progesterone receptor (Homo sapiens) (P06401 whole entry, looked up): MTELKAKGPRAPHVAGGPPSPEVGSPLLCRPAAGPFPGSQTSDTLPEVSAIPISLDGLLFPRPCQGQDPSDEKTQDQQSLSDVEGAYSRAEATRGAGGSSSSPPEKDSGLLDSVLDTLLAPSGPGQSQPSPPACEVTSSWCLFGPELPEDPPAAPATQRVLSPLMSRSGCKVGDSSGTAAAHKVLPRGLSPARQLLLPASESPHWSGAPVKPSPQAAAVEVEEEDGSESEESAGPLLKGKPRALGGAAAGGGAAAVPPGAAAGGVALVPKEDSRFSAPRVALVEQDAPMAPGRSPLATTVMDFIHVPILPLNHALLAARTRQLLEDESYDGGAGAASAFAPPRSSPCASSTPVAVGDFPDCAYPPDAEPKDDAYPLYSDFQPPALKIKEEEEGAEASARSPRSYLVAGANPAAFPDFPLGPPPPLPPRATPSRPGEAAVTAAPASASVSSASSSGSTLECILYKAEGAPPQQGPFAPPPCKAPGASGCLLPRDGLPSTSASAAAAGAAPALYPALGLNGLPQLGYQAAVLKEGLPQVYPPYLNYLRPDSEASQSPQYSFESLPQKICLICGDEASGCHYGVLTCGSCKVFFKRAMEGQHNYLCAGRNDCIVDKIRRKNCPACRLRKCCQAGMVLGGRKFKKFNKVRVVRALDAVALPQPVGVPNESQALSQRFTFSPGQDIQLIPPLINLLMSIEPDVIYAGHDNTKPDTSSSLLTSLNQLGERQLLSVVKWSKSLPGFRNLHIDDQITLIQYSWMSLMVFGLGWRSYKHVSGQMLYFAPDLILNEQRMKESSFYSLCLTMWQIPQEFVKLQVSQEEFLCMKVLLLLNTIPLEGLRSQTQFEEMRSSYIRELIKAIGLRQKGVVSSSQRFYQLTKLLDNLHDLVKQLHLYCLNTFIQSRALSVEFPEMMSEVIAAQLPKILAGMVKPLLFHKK
Chain of Thyrotropin receptor (Homo sapiens) (P16473 whole entry, looked up): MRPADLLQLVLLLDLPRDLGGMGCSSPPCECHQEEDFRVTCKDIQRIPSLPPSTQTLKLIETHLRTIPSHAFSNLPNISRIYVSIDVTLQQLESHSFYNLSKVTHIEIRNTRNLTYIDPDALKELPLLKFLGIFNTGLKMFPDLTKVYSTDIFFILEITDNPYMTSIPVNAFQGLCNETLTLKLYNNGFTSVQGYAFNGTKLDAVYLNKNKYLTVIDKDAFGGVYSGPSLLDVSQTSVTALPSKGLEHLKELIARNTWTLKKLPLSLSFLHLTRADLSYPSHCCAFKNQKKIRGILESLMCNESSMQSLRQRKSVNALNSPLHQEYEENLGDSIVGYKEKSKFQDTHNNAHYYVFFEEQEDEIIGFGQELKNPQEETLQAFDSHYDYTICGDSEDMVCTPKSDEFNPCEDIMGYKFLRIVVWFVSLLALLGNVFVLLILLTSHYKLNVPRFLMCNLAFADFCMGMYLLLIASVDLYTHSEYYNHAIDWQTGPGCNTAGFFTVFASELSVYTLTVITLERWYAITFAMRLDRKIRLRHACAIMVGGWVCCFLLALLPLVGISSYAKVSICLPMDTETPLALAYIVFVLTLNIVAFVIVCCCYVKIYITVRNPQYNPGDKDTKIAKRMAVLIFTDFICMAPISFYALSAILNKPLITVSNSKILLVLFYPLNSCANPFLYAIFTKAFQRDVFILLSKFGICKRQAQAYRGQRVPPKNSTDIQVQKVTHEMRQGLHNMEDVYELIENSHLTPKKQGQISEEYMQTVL
Chain of Thyrotropin-releasing hormone receptor (Homo sapiens) (P34981 whole entry, looked up): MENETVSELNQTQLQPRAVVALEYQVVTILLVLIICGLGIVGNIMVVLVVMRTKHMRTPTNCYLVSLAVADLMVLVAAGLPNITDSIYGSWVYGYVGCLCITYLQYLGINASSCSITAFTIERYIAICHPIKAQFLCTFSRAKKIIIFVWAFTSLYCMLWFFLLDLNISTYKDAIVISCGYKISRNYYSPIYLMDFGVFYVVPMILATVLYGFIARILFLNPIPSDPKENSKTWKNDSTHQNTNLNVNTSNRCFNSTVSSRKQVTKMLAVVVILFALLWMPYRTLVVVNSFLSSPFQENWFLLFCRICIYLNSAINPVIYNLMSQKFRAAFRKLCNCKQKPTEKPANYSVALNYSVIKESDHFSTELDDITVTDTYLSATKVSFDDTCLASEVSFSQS
Chain of Estrogen receptor (Homo sapiens) (P03372 whole entry, looked up): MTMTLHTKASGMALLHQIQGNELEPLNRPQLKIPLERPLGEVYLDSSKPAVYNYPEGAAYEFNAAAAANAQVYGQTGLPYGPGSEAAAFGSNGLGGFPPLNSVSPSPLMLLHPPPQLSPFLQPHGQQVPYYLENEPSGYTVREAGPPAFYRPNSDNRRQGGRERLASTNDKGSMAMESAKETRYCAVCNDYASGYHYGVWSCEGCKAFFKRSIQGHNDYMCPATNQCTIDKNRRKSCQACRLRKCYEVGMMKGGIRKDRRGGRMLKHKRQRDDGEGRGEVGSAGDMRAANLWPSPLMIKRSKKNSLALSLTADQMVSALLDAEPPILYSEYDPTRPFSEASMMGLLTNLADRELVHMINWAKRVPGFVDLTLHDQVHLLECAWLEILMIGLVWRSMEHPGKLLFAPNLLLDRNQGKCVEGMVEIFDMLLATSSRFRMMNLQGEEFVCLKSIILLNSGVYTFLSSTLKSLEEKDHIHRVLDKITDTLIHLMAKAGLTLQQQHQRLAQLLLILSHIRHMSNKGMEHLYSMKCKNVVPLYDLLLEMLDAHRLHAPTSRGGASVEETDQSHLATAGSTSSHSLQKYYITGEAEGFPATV
Chain of Estrogen receptor beta (Homo sapiens) (Q92731 whole entry, looked up): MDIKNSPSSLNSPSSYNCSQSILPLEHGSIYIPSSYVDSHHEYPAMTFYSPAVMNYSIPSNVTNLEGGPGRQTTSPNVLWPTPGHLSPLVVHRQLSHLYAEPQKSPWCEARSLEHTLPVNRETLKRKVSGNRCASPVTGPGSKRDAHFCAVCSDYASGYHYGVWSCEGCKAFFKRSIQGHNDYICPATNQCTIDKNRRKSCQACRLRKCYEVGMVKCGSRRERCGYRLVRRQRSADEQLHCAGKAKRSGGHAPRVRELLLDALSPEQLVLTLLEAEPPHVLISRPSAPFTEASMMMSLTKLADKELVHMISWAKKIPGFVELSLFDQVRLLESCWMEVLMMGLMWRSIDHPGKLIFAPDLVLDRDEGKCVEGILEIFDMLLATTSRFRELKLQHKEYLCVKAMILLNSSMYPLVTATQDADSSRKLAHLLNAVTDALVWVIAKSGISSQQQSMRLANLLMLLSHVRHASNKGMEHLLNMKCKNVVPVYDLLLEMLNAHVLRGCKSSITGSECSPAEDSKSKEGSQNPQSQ
Chain of Androgen receptor (Homo sapiens) (P10275 whole entry, looked up): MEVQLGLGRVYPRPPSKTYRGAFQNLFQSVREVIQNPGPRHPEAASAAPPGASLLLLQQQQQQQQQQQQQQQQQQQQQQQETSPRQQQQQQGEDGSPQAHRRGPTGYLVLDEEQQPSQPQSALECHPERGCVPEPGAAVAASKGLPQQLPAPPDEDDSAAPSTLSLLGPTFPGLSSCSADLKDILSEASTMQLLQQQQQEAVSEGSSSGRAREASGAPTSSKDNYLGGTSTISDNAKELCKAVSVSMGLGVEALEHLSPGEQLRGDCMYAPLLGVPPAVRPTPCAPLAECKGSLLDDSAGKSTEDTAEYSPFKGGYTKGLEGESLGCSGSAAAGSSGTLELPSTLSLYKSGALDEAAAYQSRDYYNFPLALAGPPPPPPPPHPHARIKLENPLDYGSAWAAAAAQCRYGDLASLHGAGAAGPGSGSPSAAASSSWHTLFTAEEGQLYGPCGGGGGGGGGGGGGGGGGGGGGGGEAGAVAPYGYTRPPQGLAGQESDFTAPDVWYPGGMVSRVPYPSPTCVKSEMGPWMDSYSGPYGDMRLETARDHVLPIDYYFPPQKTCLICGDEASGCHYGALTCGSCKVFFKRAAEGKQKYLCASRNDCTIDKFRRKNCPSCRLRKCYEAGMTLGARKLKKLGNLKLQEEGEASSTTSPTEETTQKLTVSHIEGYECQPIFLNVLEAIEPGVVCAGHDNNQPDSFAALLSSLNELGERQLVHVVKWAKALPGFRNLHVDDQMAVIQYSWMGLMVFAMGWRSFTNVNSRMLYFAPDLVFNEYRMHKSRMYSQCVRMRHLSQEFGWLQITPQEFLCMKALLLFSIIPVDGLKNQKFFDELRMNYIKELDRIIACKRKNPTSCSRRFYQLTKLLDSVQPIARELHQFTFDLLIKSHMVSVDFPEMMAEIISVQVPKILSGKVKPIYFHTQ

Take `CCOC(=O)c1ccccc1OC`: the Potency entry in [1], in assay [2], in [3], in assay [4], in [5] and in assay [7] was “inactive” each time. Also, the Potency result in [8], in assay [9], in [10], in assay [11] and in assay [12] was “inactive” in each case. In addition, the compound was called inactive in assay [6], in assay [13], in assay [14], in assay [15] and in assay [16].
On to `CC(C)CCCCCCOC(=O)CCCCC(=O)OCCCCCCC(C)C`, for which the Potency entry in [1], in assay [2], in assay [3], in [4], in assay [5] and in assay [17] was “inactive” in each case. For the same compound, the Potency entry in assay [7], in assay [8], in [9], in [10], in assay [11] and in assay [12] was “inactive” in each case. Also, the compound was classed as inactive in assay [6], in assay [13], in [14] and in assay [15].
Consider `CCCCCCOC(=O)CCCCCCCC(=O)OCCCCCC`, for which the Potency entry in assay [1], in assay [2], in assay [3], in [4], in assay [5] and in [7] was “inactive” each time. Moreover, the Potency entry in [8], in assay [9], in [10], in assay [11] and in assay [12] was “inactive” in each case. The compound was called inactive in assay [6], in [13], in assay [14], in assay [15] and in [16].
Consider `N#C[C@@H]1C[C@@H]2C[C@@H]2N1C(=O)[C@@H](N)C12CC3CC(CC(O)(C3)C1)C2`, for which the Potency entry in assay [1], in assay [2], in [3], in assay [4], in [5] and in assay [17] was “inactive” in each case. In addition, the Potency entry in [7], in [8], in [9], in assay [10], in assay [11] and in assay [12] was “inactive” each time. In addition, the result in assay [6], in [13], in [14] and in assay [15] was inactive.
As to `CCOC(=O)CC(=O)C(=O)OCC`, the Potency entry in assay [1], in assay [2], in [17] and in assay [7] was “inactive” in each case. Also, the Potency in [18] was 48.6 µM (active); in assay [4] it was 8.63 µM (active); in assay [19] it was 1.54 µM (active); in assay [11] it was 15.4 µM (active). Besides, the compound was called inactive in assay [6], in [13], in assay [14], in [15] and in assay [16].
On to `Fc1c(F)c(F)c(Br)c(F)c1F`, for which the Potency result in [1], in assay [2], in assay [3], in [4], in assay [5] and in assay [7] was “inactive” each time. In addition, the Potency entry in [8], in assay [9], in assay [10] and in assay [12] was “inactive” each time. The compound was called inactive in assay [6], in assay [13], in [14], in [15] and in assay [16].
Regarding `COc1cc2ncnc(Nc3ccc(F)c(Cl)c3)c2cc1OCCCN1CCOCC1`, the Potency entry in [1], in assay [19], in [17], in assay [7] and in [8] was “inactive” in each case. Also, the Potency in assay [2] was 15 µM (active); in [18], 7.5 µM (active); in [4] it was 6.68 µM (active); in assay [10], 21.1 µM (active). Moreover, the call in [6], in assay [13], in assay [14], in assay [15] and in assay [16] was inactive.
Consider `CC1(C)O[C@@H]2C[C@H]3[C@@H]4CCC5=CC(=O)C=C[C@]5(C)[C@H]4[C@@H](O)C[C@]3(C)[C@]2(C(=O)CO)O1`, for which the Potency result in assay [1], in assay [2], in assay [3], in assay [4], in assay [5] and in assay [17] was “inactive” each time. The Potency result in [7], in assay [8] and in assay [11] was “inactive” throughout. Besides, the call in [6], in assay [13], in [14] and in assay [16] was inactive. For the same compound, the Potency in assay [9] was 133 nM (active).
